A number with no mark means an inactive call. The source made the active and inactive calls. Unless noted, the call rests on the fitted dose curve.
Potency means the concentration at half of the fitted maximal effect.

The target in one assay is Glucocorticoid receptor (Homo sapiens) (UniProt P04150). Kind of assay: GR-GFP Redistribution (AID 450;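 active means compounds whose dose series gives a full or clear partial fitted curve of increased nuclear translocation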). To be noted: U2OS GR-GFP nuclear translocation, laser cytometry, 2 h.
Sequence of Glucocorticoid receptor (Homo sapiens) (P04150 whole entry, looked up): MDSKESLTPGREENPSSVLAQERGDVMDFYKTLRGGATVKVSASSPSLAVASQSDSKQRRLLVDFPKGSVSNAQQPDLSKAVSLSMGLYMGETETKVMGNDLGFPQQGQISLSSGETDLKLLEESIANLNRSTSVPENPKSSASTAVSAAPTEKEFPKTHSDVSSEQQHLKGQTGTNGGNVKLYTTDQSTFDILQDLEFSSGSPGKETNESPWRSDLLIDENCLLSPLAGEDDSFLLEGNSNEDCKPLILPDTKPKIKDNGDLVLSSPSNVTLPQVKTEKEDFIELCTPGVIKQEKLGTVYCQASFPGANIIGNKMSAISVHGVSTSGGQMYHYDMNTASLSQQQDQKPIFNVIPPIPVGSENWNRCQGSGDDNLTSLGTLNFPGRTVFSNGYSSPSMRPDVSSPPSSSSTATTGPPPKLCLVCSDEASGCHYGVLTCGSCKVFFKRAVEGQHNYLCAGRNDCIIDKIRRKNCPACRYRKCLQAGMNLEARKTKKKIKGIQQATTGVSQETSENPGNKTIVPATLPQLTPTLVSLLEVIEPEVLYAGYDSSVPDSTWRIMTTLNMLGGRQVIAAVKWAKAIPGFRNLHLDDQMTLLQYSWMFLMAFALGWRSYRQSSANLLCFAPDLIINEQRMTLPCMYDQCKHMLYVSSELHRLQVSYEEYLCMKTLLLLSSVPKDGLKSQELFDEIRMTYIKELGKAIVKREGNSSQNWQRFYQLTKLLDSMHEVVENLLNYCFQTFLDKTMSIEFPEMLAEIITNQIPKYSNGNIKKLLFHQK
On to `COC1=C[C@H]2[C@@H]3Cc4ccc(OC)c(O)c4[C@@]2(CCN3C)CC1=O`, for which the Potency was over 46 µM.

`O=c1ccc2cc(O[C@@H]3O[C@@H](CO)[C@@H](O)[C@@H](O)[C@H]3O)c(O)cc2o1`: the Potency is over 46 µM.

For the molecule `CC(C)(O)[C@H]1[C@H]2OC(=O)[C@@H]1[C@]1(O)C[C@H]3O[C@]34C(=O)O[C@H]2[C@]14C`, the Potency was over 46 µM.

For `C=C(C)[C@H]1[C@H]2OC(=O)[C@@H]1[C@]1(O)C[C@H]3O[C@]34C(=O)O[C@H]2[C@]14C`, the Potency was over 46 µM.

As for `CC[C@H](CO)NC(=O)[C@H]1C=C2c3cccc4[nH]cc(c34)C[C@H]2N(C)C1`, the Potency was over 46 µM.

`Oc1cc2c(cc1O)[C@H]1c3ccccc3CN[C@H]1CC2`: the Potency is over 46 µM.

On to `CC1=CC(=O)C2=C(C)C[C@H](O)[C@@H]3[C@@H](OC(=O)[C@H]3C)[C@H]12`, for which the Potency is over 46 µM.

Regarding `COc1cc2c(cc1OC)-c1c(OC)c(OC)c(CO)c3c1[C@H](C2)N(C)CC3`, the Potency was over 46 µM.

Take `COC[C@H]1OC(=O)c2coc3c2[C@@]1(C)C1=C(C3=O)[C@H]2CCC(=O)[C@@]2(C)C[C@H]1OC(C)=O`: the Potency was 0.838 µM (active).

Turning to `C[C@@]12CCC[C@](C)(C(=O)O)[C@@H]1CCc1ccc(O)cc12`, the Potency is over 46 µM.

Consider `C[C@H]1CC[C@@H]2[C@@H](C)C(=O)O[C@H]3O[C@@]4(C)CC[C@@H]1[C@]32OO4`, for which the Potency was over 46 µM.

For the molecule `COc1cc2c(cc1OC)-c1c(O)c(OC)cc3c1[C@@H](C2)N(C)CC3`, the Potency was over 46 µM.

`COc1cc2c(cc1O)CCN[C@H]2C`: the Potency is over 46 µM.

As for `OC[C@H]1CCCN2CCCC[C@@H]12`, the Potency is over 46 µM.

Another assay has the same target. Kind of assay: GR-EFC Redistribution (AID 451). Particulars: CHO-K1 GR-EFC translocation, beta-gal luminescence, 2 h. In a few lines: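 CHO-K1 cells stably expressing nuclear-localized β-gal enzyme acceptor and GR fused C-terminally to the enzyme donor fragment; ligand-driven nuclear translocation restores β-gal by complementation. Compounds titrated up to 46 uM final, 2 h at 37 °C; luminescence read.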
Take `COC1=C[C@H]2[C@@H]3Cc4ccc(OC)c(O)c4[C@@]2(CCN3C)CC1=O`: the Potency was over 46 µM.

For the molecule `O=c1ccc2cc(O[C@@H]3O[C@@H](CO)[C@@H](O)[C@@H](O)[C@H]3O)c(O)cc2o1`, the Potency is over 46 µM.

For the molecule `CC(C)(O)[C@H]1[C@H]2OC(=O)[C@@H]1[C@]1(O)C[C@H]3O[C@]34C(=O)O[C@H]2[C@]14C`, the Potency was over 46 µM.

Regarding `C=C(C)[C@H]1[C@H]2OC(=O)[C@@H]1[C@]1(O)C[C@H]3O[C@]34C(=O)O[C@H]2[C@]14C`, the Potency is over 46 µM.

On to `CC[C@H](CO)NC(=O)[C@H]1C=C2c3cccc4[nH]cc(c34)C[C@H]2N(C)C1`, for which the Potency is over 46 µM.

As for `Oc1cc2c(cc1O)[C@H]1c3ccccc3CN[C@H]1CC2`, the Potency was over 46 µM.

`CC1=CC(=O)C2=C(C)C[C@H](O)[C@@H]3[C@@H](OC(=O)[C@H]3C)[C@H]12`: the Potency was over 46 µM.

Consider `COc1cc2c(cc1OC)-c1c(OC)c(OC)c(CO)c3c1[C@H](C2)N(C)CC3`, for which the Potency was over 46 µM.

Regarding `COC[C@H]1OC(=O)c2coc3c2[C@@]1(C)C1=C(C3=O)[C@H]2CCC(=O)[C@@]2(C)C[C@H]1OC(C)=O`, the Potency is over 46 µM.

For `C[C@@]12CCC[C@](C)(C(=O)O)[C@@H]1CCc1ccc(O)cc12`, the Potency was over 46 µM.

In the case of `C[C@H]1CC[C@@H]2[C@@H](C)C(=O)O[C@H]3O[C@@]4(C)CC[C@@H]1[C@]32OO4`, the Potency is over 46 µM.

Consider `COc1cc2c(cc1OC)-c1c(O)c(OC)cc3c1[C@@H](C2)N(C)CC3`, for which the Potency was over 46 µM.

Consider `COc1cc2c(cc1O)CCN[C@H]2C`, for which the Potency was over 46 µM.

On to `OC[C@H]1CCCN2CCCC[C@@H]12`, for which the Potency is over 46 µM.

Values taken from PubChem BioAssay (NCATS).
